# In all, about 48,000 compounds went through this assay and about 13,000 (27%) showed an effect of 50% or more. The list shows a part of the results.
# Tested on: Wolbachia pipientis
# Assay: Anti-Wolbachia Cell-Based Screen
# Format: functional
# Set-up: scale not given: in the data most compounds retested in dose-response had high values
# Conditions: 5 µM
row,Compound,Percent Effect [%]
1,CN(C)C(=O)CN1CC[C@H]2CN(C3CCOCC3)C[C@@H]2C1=O.O=C(O)C(F)(F)F,-33.67
2,COCc1cn(C2CCN(C(=O)Cc3ccsc3)CC2)nn1,-0.9661
3,COc1cc(N2CC[C@H]3OCC[C@@]3(COc3nccc(C)n3)C2)ncn1,-2.077
4,CC(C)(CNC(=O)Nc1nccs1)N1CCOCC1,-4.16
5,O=C(O)C(F)(F)F.O=C(O)C(F)(F)F.c1cc(CN2C[C@@H]3OCCN(CC4CC4)[C@@H]3C2)n[nH]1,105.8
6,CC(=O)N1CCCC1c1cccc(NCc2ccccc2F)n1 (stereo not given),111.2
7,Cc1nonc1CN1CC[C@@](O)(C2CCOCC2)[C@H](C)C1,-5.747
8,Cc1ccc(Cl)c2c1C1(NC(=O)c3cccnc3N1)C(=O)N2 (stereo not given),-5.673
9,O=C(C[C@@H]1COC[C@H]2CN(Cc3ccc(F)cc3)C[C@@H]12)N1CCOCC1.O=C(O)C(F)(F)F,19.83
10,CN(C)c1cc2c(nn1)CCN(C(=O)C1Cc3ccccc3S1)C2 (stereo not given),-0.2262
11,CC(=O)NC(C(=O)N1CCn2cncc2C1)C(C)C (stereo not given),3.291
12,COc1ccc(C(C#N)NC(=O)Cc2ccc(F)c(F)c2)c(OC)c1 (stereo not given),86.82
13,Cc1ccc(OC2CCN(CCn3cncn3)CC2)cc1,-5.94
14,Cc1ccc(C(=O)NC(C)CN2CCCC2=O)c(=O)[nH]1 (stereo not given),-26.01
15,O=C(C1CC=CC1)N1CC[C@@H](O)[C@H]1Cc1cccnc1,109.3
16,CCc1cccc(N2CCC(NC(=O)c3cc[nH]n3)CC2)c1,15.39
17,Cc1nc(NCCSc2ccccn2)c2c(C)noc2n1,2.263
18,Cc1noc(C)c1-c1n[nH]c2c1CN(S(=O)(=O)c1cccnc1)CC2,2.189
19,O=C(NCc1nn(-c2ccccc2)c2c1CCC2)N1CCSCC1,9.143
20,Cl.Nc1nc(Nc2ccccc2)cc(N2CCNCC2)n1,122.8
21,Cc1nc(CN2CCC3(CC2)CC(=O)N(C)c2ccccc23)cs1.O=C(O)C(F)(F)F,-15.31
22,COc1cc(C(=O)O)ccc1OCC(=O)NC(C)c1ccc(F)cc1 (stereo not given),2.572
23,Cc1nc(-c2noc3ccc(C(=O)NCCN4CCOCC4)cc23)cs1,-14.65
24,COCCN1CCCC1c1ccnc(-c2ccccc2)n1 (stereo not given),120.2

row,Compound,Percent Effect [%]
1,CCc1nc(C)c(C(=O)NCCN2CCCC2)s1,119.2
2,CCc1ncc(CN2CCCC3(CCC(=O)N(CCC(C)C)C3)C2)cn1 (stereo not given),-16.36
3,NC(=O)N1CCCC(C(=O)N2CCc3c(nc(CC4CC4)[nH]c3=O)C2)C1 (stereo not given),10.65
4,O=C(Nc1nncs1)NC1CCOc2ccccc21 (stereo not given),13.17
5,CCOCC(=O)N1CCC(C2CCN(Cc3ccc(Cl)cc3)C2)CC1 (stereo not given),-8.468
6,CN(C)c1ncc2c(O)nc(C3CCNCC3)cc2n1.Cl,122.5
7,CS(=O)(=O)N1CCCC12CCCN(c1nccs1)C2 (stereo not given),4.667
8,Cc1ccc(CN2CCCC(c3cncc(C)n3)C2)cn1 (stereo not given),118.4
9,O=C(C1CCCc2[nH]ncc21)N1CCCC2(C1)OCCO2 (stereo not given),23.68
10,CC(=O)Nc1cccc(C(C)NCC2CCS(=O)(=O)CC2)c1 (stereo not given),10.2
11,CN(C)CC1(O)CCCN(C(=O)c2ccccc2-n2cccn2)C1 (stereo not given),-10.31
12,CCOCCC(=O)N(C)CC1Cc2ccccc2CN1C (stereo not given),13.82
13,N#Cc1c(Cl)nsc1NCCCN1C(=O)COc2ccccc21,-8.12
14,Cc1nnc(C(C)N(C)Cc2c(C)nn(-c3ccccc3C)c2C)o1 (stereo not given),-9.364
15,CC(C)NC(=O)N1CCCC2(CCCCN2)C1 (stereo not given),-45.21
16,COc1ccccc1CC(=O)N1CCCC(c2nccn2CC(N)=O)C1 (stereo not given),0.4607
17,CC(C)CN1CC(O)CN(S(=O)(=O)c2ccc(F)cc2)CC1=O (stereo not given),103.6
18,Cc1cc(CN2C[C@H](OCC3CCOCC3)[C@H]3COC[C@H]32)oc1C.O=C(O)C(F)(F)F,99
19,CN1CCCC1c1ccnc(-c2ccccn2)n1 (stereo not given),114
20,Cc1cnn(CC2CCCN2CC(=O)Nc2nccs2)c1 (stereo not given),91.79
21,Cc1noc(C)c1NS(=O)(=O)c1cc(Cl)c(Cl)c(C(=O)O)c1,-2.046
22,Fc1cccc(C(NCc2ncc[nH]2)c2ccccn2)c1 (stereo not given),-5.246
23,COC(=O)[C@@H](NC(=O)c1coc(COc2cccc(F)c2)n1)C(C)C,-6.139
24,CC(=O)N1CCC(c2nnc3ccc(C(=O)NCCN(C)C)cn23)C1 (stereo not given),-5.924

row,Compound,Percent Effect [%]
1,CC(C)(C)c1noc(CN2CCCN(Cc3cccs3)CC2)n1,1.032
2,O=S(=O)(Cc1ccccc1F)NCCN1CCOCC1,-10.21
3,Cc1nc(CN2CCN(C(C)C(=O)NC3CCCC3)CC2)cs1 (stereo not given),-11.13
4,CCC(=O)N1CCc2c(O)nc(C3CCCCN3C(=O)C3CC3)nc2C1 (stereo not given),88.1
5,Cc1cc(CN(C)Cc2csc(-c3cccs3)n2)n[nH]1,-0.07399
6,Cc1cc(C)n(CC2CCCN2C(=O)CCCNc2ncccn2)n1 (stereo not given),-5.56
7,CCN(Cc1nnnn1C1CC1)c1cc(C)ccc1C,-3.19
8,Cc1c(F)cccc1NC(=O)N(C(C)CS(C)(=O)=O)C1CC1 (stereo not given),-14.75
9,Cc1ccc(CN(C)C(=O)CN2CCCC2c2cnn(C)c2)o1 (stereo not given),-1.976
10,FC(F)(F)c1ccnc(N2CCCC(N3CCOCC3)C2)c1 (stereo not given),3.517
11,COc1ccc(CN(Cc2ccccn2)Cc2cncn2C)cc1.O=C(O)CC(O)(CC(=O)O)C(=O)O,130.6
12,Cc1occc(=O)c1OCc1noc(C(=O)NCC(C)C)n1,118
13,c1cc(-c2n[nH]cc2-c2ccnc(N3CCCC3)n2)ccn1,100.8
14,COCCC(=O)NCC1Cn2nnc(-c3cccc(F)c3)c2CO1 (stereo not given),-4.513
15,O=C(CNC1CCc2ncnn2C1)NCCc1cccs1 (stereo not given),2.681
16,COCC(=O)N1CCC(C(=O)Nc2ccc(S(N)(=O)=O)cc2)CC1,-0.7847
17,CCCc1nc(N2Cc3cnn(Cc4ccc(F)cc4)c3C2)no1,5.743
18,Cc1nc(C(=O)N2CCOC(Cc3ccc(F)cc3)C2)co1 (stereo not given),139
19,COc1cccc(OC2CN(C(=O)C3CCCN(C(=O)N(C)C)C3)C2)c1 (stereo not given),-3.604
20,Cn1c(C(F)(F)F)nn(CCNC(=O)Nc2ccccc2F)c1=O,4.89
21,O=C(O)C(F)(F)F.O=C(O)C(F)(F)F.c1cc(CN2CCc3ncnc(C4CCOC4)c3CC2)ccn1 (stereo not given),0.007603
22,CCCNC(=O)C(C)n1nc(-c2ccc(C)o2)cc(N)c1=O (stereo not given),87.57

# Source: ChEMBL document CHEMBL3988442, “University of Dundee, Small-Polar-MMV Screening Library” (2021)
